Screens as filed in PubChem BioAssay.
Most compounds without a hit are left out; they make up all but 10% or so of the library.
NIH3T3 tox: NIH 3T3 cell cytotoxicity. NIH 3T3 viability, CellTiter-Glo ATP luminescence, 48-72 h. AID 1345082. actives 4.3% (n = 94,000). Potency, µM (titrated, usually from 96.7 µM), for the others: top-dose activity change, negative = cytotoxicity, hits mostly inhibitors; further: on the % scale 0 is the no-effect control and ±100 the full control effect; nearly all actives have a fitted effect of over 55% in size
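First NIH 3T3 cells are plated at 400 cells/well; next compound is pinned in; then plates incubate 48 or 72 hr at 37 °C; finally CellTiter-Glo is added and luminescence read after 10 min.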
hNpr1 antagonist: blocks ANP-stimulated signaling of human Npr1 receptor; AID 1347048; HEK293 hNpr1 GloSensor cGMP, ANP-stimulated luminescence; actives 1.6% (n = 76,000); P16066; Potency, µM (top dose mostly 46.3 µM), for inactives: at the highest dose activity change, negative = inhibition, usual class: inhibitors; calls by dose curve; further: on the % scale 0 is the no-effect control and ±100 the full control effect; nearly all actives have a fitted effect of over 60% in size
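HEK293 cells stably expressing human Npr1 and cGMP GloSensor pGS-40F, loaded 2 h with 2% GloSensor reagent, given compound 30 min at room temperature. Luminescence read before and 20 min after 0.1 nM hNppA.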
GPT2 inhibitor: inhibitors of human GPT2 alanine aminotransferase; Recombinant GPT2, coupled pyruvate oxidase/HRP Amplex Red fluorescence; Q8TD30; Potency, µM (series often up to 57.7 µM), for inactives: at the top dose activity change, negative = inhibition, most hits filed as inhibitors; actives 0.25% (n = 100,000); AID 1671188; further: on the % scale 0 is the no-effect control and ±100 the full control effect; nearly all actives have a fitted effect of over 60% in size
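Recombinant GPT2 (10ng/uL) with 250uM a-KG and 2mM L-alanine, 30 min at room temperature, in HEPES pH 7.5 buffer. Pyruvate detected by pyruvate oxidase/HRP/Amplex Red fluorescence after 30 min in the dark; AOA (50uM) as positive control.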
FLuc inh-1: inhibitors of firefly (Photinus pyralis) luciferase; P08659; purified P. pyralis luciferase, luminescence, biochemical; actives 2.5% (n = 76,000); AID 1347043; Potency, µM (top dose mostly 115 µM), usual class: inhibitors; further: on the % scale 0 is the no-effect control and ±100 the full control effect; nearly all actives have a fitted effect of over 65% in size
Target sequence (P08659 whole entry, looked up): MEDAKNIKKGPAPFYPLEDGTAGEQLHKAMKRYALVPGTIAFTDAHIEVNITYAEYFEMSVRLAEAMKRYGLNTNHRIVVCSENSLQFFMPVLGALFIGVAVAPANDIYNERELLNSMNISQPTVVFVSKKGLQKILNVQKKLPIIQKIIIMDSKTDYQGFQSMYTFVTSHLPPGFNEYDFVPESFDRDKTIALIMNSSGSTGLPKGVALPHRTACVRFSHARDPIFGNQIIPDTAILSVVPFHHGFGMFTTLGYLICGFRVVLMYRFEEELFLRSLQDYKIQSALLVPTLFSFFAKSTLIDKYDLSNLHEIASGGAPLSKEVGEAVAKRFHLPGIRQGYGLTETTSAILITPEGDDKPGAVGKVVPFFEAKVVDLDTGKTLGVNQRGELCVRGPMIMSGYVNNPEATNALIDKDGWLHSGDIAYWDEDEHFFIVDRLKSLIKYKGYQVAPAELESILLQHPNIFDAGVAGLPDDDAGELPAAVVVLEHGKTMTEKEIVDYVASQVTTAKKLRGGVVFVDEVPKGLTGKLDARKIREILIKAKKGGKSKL
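Inhibitors were tested against purified firefly luciferase in a biochemical, low-substrate format (both substrates at 10uM) and luminescence measured with a CCD imager.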
HEK cytotox: cytotoxic compounds in HEK 293 cells; HEK 293 viability, ATP luminescence (CellTiter-Glo), 48-72 h; AID 1345083; Potency, µM (top dose mostly 115 µM), without a hit: top-dose activity change, negative = cytotoxicity, hits mostly inhibitors; actives 6.6% (n = 94,000); further: on the % scale 0 is the no-effect control and ±100 the full control effect; nearly all actives have a fitted effect of over 60% in size
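Viability of HEK 293 cells, plated at 250 cells/well, was judged by cellular ATP after compound treatment for 48 or 72 hr. Luminescence was imaged 10 min after CellTiter-Glo addition at room temperature.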
FLuc SDR -ATP: binders stabilizing firefly luciferase, without ATP; shares compounds with FLuc inh-1; Purified FLuc-C-HiBiT, Nano-Glo HiBiT luminescence, no ATP; Potency, µM (doses to about 32.7 µM), for the others: at the highest dose activation (signal gain), usual class: activators; actives 7.8% (n = 1,300); further: nearly all actives have a fitted effect of over 55% in size
FLuc SDR ATP: stabilizes firefly luciferase with ATP present; shares compounds with FLuc inh-1; purified FLuc-C-HiBiT + ATP, HiBiT complementation luminescence; Potency, µM (doses to about 32.7 µM), without a hit: top-dose activation (gain of signal), usual class: activators; actives 8.7% (n = 1,300);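 further: signal reports ligand binding via conformational change of the enzyme rather than luciferase catalysis; % of control where 0% means no effect; nearly all actives have a fitted effect of over 55% in size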
FLuc inh-2: blocks firefly luciferase enzymatic activity; shares compounds with FLuc inh-1; purified FLuc-C-HiBiT enzyme, luciferin luminescence; Potency, µM (doses to about 32.7 µM), for inactives: at the highest dose activity change, negative = inhibition, hits mostly inhibitors; actives 42% (n = 1,300); AID 1963320; further: on the % scale 0 is the no-effect control and ±100 the full control effect; nearly all actives have a fitted effect of over 70% in size
Starred values were filed as active, the others as inactive; [ ] = another dose, or the depositor's remark. Unless noted, the call rests on the fitted dose curve; in most records, active means well fitted curve in the direction sought with a large enough effect; inconclusive means small, poorly fitted or top-dose-only effect, or another doubt; inactive means no such curve, though single readings can be large; an effect the other way counts as inactive or inconclusive. Potency means the concentration at half of the fitted maximal effect.

Results for COc1ccc(NC(=O)C2CCN(C(=O)c3ncn4c3COC(c3ccccc3)C4)CC2)cc1 (stereo unspecified) ?
NIH3T3 tox: inactive; hNpr1 antagonist: 1.5%; GPT2 inhibitor: inactive; FLuc inh-1: 8.91µM*; HEK cytotox: 8.2%; FLuc SDR -ATP: 11.2%; FLuc SDR ATP: inconclusive; FLuc inh-2: inconclusive

What do the screens show for `CC(=O)N1CCCN(c2ccc(-c3nc(-c4ccccc4F)no3)cn2)CC1`?
NIH3T3 tox: 1.4%; hNpr1 antagonist: -3.1%; GPT2 inhibitor: inactive; FLuc inh-1: 12.6µM*; HEK cytotox: -0.7%; FLuc SDR -ATP: 12.7%; FLuc SDR ATP: inconclusive; FLuc inh-2: inconclusive

How did COc1ccc(NC(=O)Cn2c(SCc3ccc(C)cc3)nc3cccnc32)cc1OC do in these assays?
FLuc SDR -ATP: 1.4µM*; FLuc SDR ATP: inconclusive; FLuc inh-2: 0.7µM*

How did O=C(NCCc1cnc[nH]1)c1ccc2nc(-c3ccc(F)cc3)cn2c1 do in these assays?
NIH3T3 tox: inconclusive; hNpr1 antagonist: -7.8%; GPT2 inhibitor: -23.8%; FLuc inh-1: 10µM*; HEK cytotox: inconclusive; FLuc SDR -ATP: 16.6%; FLuc SDR ATP: 15.2%; FLuc inh-2: inconclusive

How did NC(=O)CC1CCN(c2ncnc3c2cnn3-c2ccccc2)CC1 do in these assays?
FLuc SDR -ATP: 10.3%; FLuc SDR ATP: 11.0%; FLuc inh-2: -18.4%

Results for Cc1ccc(C(=O)NC2CCN(C(=O)c3ccc(-c4cccs4)cc3)CC2)cc1 ?
NIH3T3 tox: -36.7%; GPT2 inhibitor: -0.1%; HEK cytotox: inconclusive

What do the screens show for `Cc1ccc(C(=O)COC(=O)c2cc(-c3cccs3)nc3ccccc23)cc1`?
FLuc SDR -ATP: 12.0%; FLuc SDR ATP: 11.0%; FLuc inh-2: inconclusive

What do the screens show for `CC(=O)c1cccc(Nc2nn(-c3ccc(OC(F)(F)F)cc3)nc2C(C)=O)c1`?
FLuc SDR -ATP: 24.1%; FLuc SDR ATP: 13.8%; FLuc inh-2: inconclusive

How did CNC(=O)c1cc(C)nc2onc(C3CCN(C(=O)c4ccccc4F)CC3)c12 do in these assays?
NIH3T3 tox: -21.6%; HEK cytotox: -12.3%

What do the screens show for `CCN(CC)CCOc1ccc(-c2nc3cc(Cl)ccc3s2)cc1`?
FLuc SDR -ATP: 20.6%[65.7 µM]; FLuc SDR ATP: 13.2%[65.7 µM]; FLuc inh-2: inconclusive

What do the screens show for `C[S+](=O)([O-])CCn1ncc2cc(OCc3cccc(-c4cccc(O)c4)c3)ccc21`?
NIH3T3 tox: inconclusive; hNpr1 antagonist: inconclusive; GPT2 inhibitor: 5.0%[88.5 µM]; FLuc inh-1: 3.98µM*; HEK cytotox: 70.8µM*; FLuc SDR -ATP: 24.7%[49.3 µM]; FLuc SDR ATP: 15.5%[49.3 µM]; FLuc inh-2: inconclusive
